Reference: PubChem BioAssay (EPA / NIEHS)
Several values for one entry are separate records, joined by “and”; a condition that tells them apart may be missing. Identical values can stand only once. Results filed as inconclusive are left out. Some compounds were tested as several samples or in several runs, with calls that do not always agree. Activity calls are given as the source filed them. The calls were made as follows: active = hit-call score of the fitted dose curve at least 0.9, where 1 is the maximum; inconclusive = response in the unintended direction; inactive = score below 0.9.

Each molecule was assayed on xenobiotic metabolism (CYP1A2), CYP1A2 (gene 1544) (assay: CLD_CYP1A2_48hr: CellzDirect (CLD) Gene Expression Assay for xenobiotic metabolism (CYP1A2) at 48 hours (AID 2283703)).
Description: CLD_48hr is a cell-based, multiplexed-readout assay that uses hepatocyte, a human liver primary cell, with measurements taken at 48 hours after chemical dosing in a 96-well plate.CLD_CYP1A2_48hr is one of 16 assay component(s) measured or calculated from the CLD_48hr assay. It is designed to make measurements of mRNA induction, a form of inducible reporter, as detected with chemiluminescence signals by Quantitative Nuclease Protection Assay (qNPA) technology.Data from the assay component CLD_CYP1A2_48hr was analyzed at the endpoint, CLD_CYP1A2_48hr, in the positive analysis fitting direction relative to DMSO as the negative control and baseline of activity. Using a type of inducible reporter, gain-of-signal activity can be used to understand changes in the reporter gene as they relate to the gene CYP1A2. Furthermore, this assay endpoint can be referred to as a primary readout. To generalize the intended target to other relatable targets, this assay endpoint is annotated to the cyp intended target family, where subfamily is xenobiotic metabolism.
Human hepatocyte cultures were treated daily for two consecutive days with fresh dosing solutions containing appropriate concentrations of the 320 ToxCast chemicals (chemical identities were blinded to CellzDirect and other ToxCast collaborators), vehicle control (0.2% DMSO), and positive control inducers as summarized in Table 1. Due to the large number of treatment groups and chemicals examined, the ToxCast chemicals were divided into two groups (spanning two independent cultures of hepatocytes from separate donor preparations (Hu778: ToxCast plates 1 and 2; Hu776: ToxCast plates 3 and 4). Each preparation of human hepatocyte cultures was treated with respective vehicle control, medium only control, set of six positive controls/reference chemicals for the five hepatic receptor pathways, and a subset of eight of the ToxCast chemicals (indoxacarb, pyrithiobac-sodium, norflurazon, cyhalofop-butyl, methomyl, thiram, acetochlor, and propiconazole). These replicate data, coupled with internal replicates designed within the blinded ToxCast chemical library, provided additional data to evaluate interindividual differences between hepatocyte preparations and their potential impact on chemical profiles.Cell morphology and integrity were evaluated using phase-contrast microscopy as an indicator of hepatocyte cell health (Tyson & Green, 1987). Cultures for each treatment group (i.e., media, vehicle [0.2% DMSO], positive control inducers [multiple concentrations], and the ToxCast chemicals [multiple concentrations]) were observed and cell morphology was assessed relative to vehicle control cultures at each harvest time point (0, 6, 24, or 48 h). […] Images were evaluated at the conclusion of the study to assess changes in cell integrity and account for the effects of chemical exposure on uncharacteristic changes in concentration-dependent gene expression profiles. The results from these determinations of apparent cytotoxicity were annotated (yes/no) alongside the corresponding qNPA data for reference.At the conclusion of each treatment period, hepatocyte cultures (96-well) were washed with 1 volume of HBSS, lysed by addition of 25 ul ArrayPlate lysis buffer (HTG, Tucson, AZ), and 70 ul/well of Denaturation Oil, denatured by incubation at 95C for 10 min, and frozen at approximately -70C until analysis by nuclease protection assay (qNPA) (Roberts et al., 2007). For qNPA analysis, cell lysates were thawed at 50C for approximately 30 min, qNPA probes were added, and samples were incubated at 95C for 10 min to begin the detection process by denaturing the target RNA, dissociating the duplexes and secondary structure hybridization. At the conclusion of the hybridization period, S1 nuclease reagent was added to each sample to digest all nonprotected nucleotides at 50C for 60-90 min. […]
With Cc1ccc(-c2c(Cl)nc(C#N)n2S(=O)(=O)N(C)C)cc1 the outcome was “inactive”.
In the case of CCON=C(CC)C1=C(O)CC(c2c(C)cc(C)cc2C)CC1=O (stereo not given), the outcome was “inactive”.
For CCCC1COC(Cn2cncn2)(c2ccc(Cl)cc2Cl)O1 (stereo not given), the AC50 was 5.36 µM (active).
In the case of CC(C)(C)c1ccc(CSc2cnn(C(C)(C)C)c(=O)c2Cl)cc1, the outcome was “inactive”.
In the case of CC(Oc1ccc(Cl)cc1Cl)C(=O)O (stereo not given), the outcome was “inactive”.
In the case of COc1cnc(OC)n2nc(NS(=O)(=O)c3c(OCC(F)F)cccc3C(F)(F)F)nc12, the outcome was “inactive”.
With C=CC1(C)OC(=O)N(c2cc(Cl)cc(Cl)c2)C1=O (stereo not given) the AC50 was 0.966 µM (active).
In the case of COc1nc(C)nc(NC(=O)NS(=O)(=O)c2ccccc2Cl)n1, the outcome was “inactive”.
C=CCC1=C(C)[C@@H](OC(=O)[C@@H]2[C@@H](C=C(C)C)C2(C)C)CC1=O was tested, and the outcome was “inactive”.
For CC(C)C1(C)N=C(c2nc3ccccc3cc2C(=O)O)NC1=O (stereo not given), the outcome was “inactive”.
With CC(C)Oc1cc(-n2nc(C(C)(C)C)oc2=O)c(Cl)cc1Cl the AC50 was 6.1 µM (active).
With Cc1c(F)c(F)c(COC(=O)C2C(/C=C(\Cl)C(F)(F)F)C2(C)C)c(F)c1F (stereo not given) the AC50 was 4.46 µM (active).
With COC(=O)C(C)Oc1ccc(Oc2ccc(Cl)cc2Cl)cc1 (stereo not given) the AC50 was 20 µM (active) and 12.1 µM (active) and the outcome was “inactive”.
In the case of CCNc1nc(Cl)nc(NC(C)C)n1, the AC50 was 10.2 µM (active).
With COc1nc(NC(C)C)nc(NC(C)C)n1 the AC50 was 7.97 µM (active).
COc1ccc(C(c2ccc(OC)cc2)C(Cl)(Cl)Cl)cc1 was tested, and the AC50 was 8.31 µM (active).
With COc1nc(C)nc(NC(=O)NS(=O)(=O)c2ccccc2CCC(F)(F)F)n1 the outcome was “inactive” and the AC50 was 8.01 µM (active).
CS/C(C)=N/OC(=O)N(C)SN(C)C(=O)O/N=C(\C)SC was tested, and the outcome was “inactive”.
With CCOC(=O)CC(SP(=S)(OC)OC)C(=O)OCC (stereo not given) the AC50 was 5.39 µM (active).
With CCNc1nc(Cl)nc(NCC)n1 the AC50 was 8.97 µM (active).
In the case of CC1COC(Cn2cncn2)(c2ccc(Oc3ccc(Cl)cc3)cc2Cl)O1 (stereo not given), the AC50 was 0.397 µM (active).
Fc1ccc(Oc2ccnc3cc(Cl)cc(Cl)c23)cc1 was tested, and the AC50 was 3.98 µM (active).
For CN(C)C(=S)SSC(=S)N(C)C, the AC50 was 34 µM (active).
For COC(=O)C=C(C)OP(=O)(OC)OC, the outcome was “inactive”.
For C#CCOS(=O)OC1CCCCC1Oc1ccc(C(C)(C)C)cc1 (stereo not given), the AC50 was 3.47 µM (active).
For COP(N)(=O)SC (stereo not given), the outcome was “inactive”.
For COC(=O)c1ccccc1C(=O)OC, the outcome was “inactive”.
For CCOc1cc(Oc2ccc(C(F)(F)F)cc2Cl)ccc1[N+](=O)[O-], the AC50 was 0.845 µM (active).
Oc1ccccc1-c1ccccc1 was tested, and the AC50 was 9.96 µM (active).
With CC1=C(C(=O)Nc2ccccc2)SCCO1 the AC50 was 31.1 µM (active).
For O=C(Nc1ccccc1)Nc1ccnc(Cl)c1, the AC50 was 7.3 µM (active).
In the case of CCCCNC(=O)n1c(NC(=O)OC)nc2ccccc21, the AC50 was 6.67 µM (active).
With CNC(=S)S the AC50 was 20 µM (active).
With CON(C)C(=O)Nc1ccc(Cl)c(Cl)c1 the AC50 was 1.27 µM (active).
With CCCCNC(=O)OCC#CI the outcome was “inactive”.
In the case of Cc1cc(Cl)ccc1OCC(=O)O, the outcome was “inactive”.
With CCCCOC(=O)c1ccccc1C(=O)OCCCC the AC50 was 10.6 µM (active) and 11.1 µM (active).
For COP(=S)(OC)Oc1nc(Cl)c(Cl)cc1Cl, the AC50 was 5.26 µM (active).
